Most compounds without a hit are left out; they make up all but 21% or so of the library.
Pf growth 48h: Primary qHTS for delayed death inhibitors of the malarial parasite plastid, 48 hour incubation; P. falciparum luciferase growth in erythrocytes, 48 h; Potency, µM (series often up to 28.7 µM), usual class: inhibitors; 310,000 compounds, 5.9% hits; AID 504832, 2011
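Read-out is firefly luciferase luminescence from an integrated reporter in P. falciparum, so falling signal marks reduced parasite growth. Infected erythrocytes were at 2% hematocrit and 0.1% parasitemia (final) in Albumax-supplemented RPMI 1640.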
HCV inh: qHTS Assay for Inhibitors of Hepatitis C Virus (HCV). 340,000 compounds, 3.4% hits. Huh7.5.1 HCVcc-Cre infection, luciferase reporter, 44 h. AID 651820, 2012. Potency, µM (doses to about 41.8 µM), hits mostly inhibitors
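After 44 h co-culture of compound, cells and HCVcc-Cre (~0.5 moi), substrate is added for 15 min at room temperature and luciferase measured over 15 sec. Cells were seeded at 1,000/well and pre-cultured 4 h.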
Shiga toxin inh: A qHTS for Small Molecule Inhibitors of Shiga Toxin. Vero cells, Shiga toxin protein synthesis inhibition reporter. inhibition, % at 38.7 µM. AID 2315, 2010. 290,000 compounds, 9.2% hits; in the data active = inhibition mostly above about 28%, no sharp cut-off; inactive = mostly below about 43%
Pf growth 96h: Primary qHTS for delayed death inhibitors of the malarial parasite plastid, 96 hour incubation; Potency, µM (top dose mostly 28.7 µM), hits mostly inhibitors; 320,000 compounds, 6.9% hits; P. falciparum luciferase reporter growth, 96 h; AID 504834, 2011
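Infected RBCs, 2% Hct / 0.05% parasitemia final; luciferase-reporter P. falciparum; cpd 96 h, 37 C, 5% CO2; luciferase detection reagent; luminescence.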
AMA1 RON2 block: qHTS for Inhibitors of AMA1-RON; Towards Development of Antimalarial Drug Lead: Primary Screen; Plasmodium falciparum AMA1 (3D7) - RON2 peptide interaction; 360,000 compounds, 0.2% hits; AlphaScreen AMA1-biotinylated RON2 peptide binding; Potency, µM (series often up to 58.2 µM), most hits filed as inhibitors; note: nearly all actives have a fitted effect of over 45% in size
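AMA1 (3D7) with his tag at 25 nM final met compounds first, then biotinylated RON2 peptide at 25 nM; detection used donor plus acceptor beads, 10 µg/mL apiece, read by AlphaScreen after 30 min at room temperature.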
Cycloheximide cs: Cycloheximide Counterscreen for Small Molecule Inhibitors of Shiga Toxin; cell reporter, cycloheximide protein synthesis inhibition counterscreen; max response, %; 300,000 compounds, 12% hits; in the data active = max response mostly above about 13%, no sharp cut-off; inactive = mostly below about 14%; note: read at 38.3 µM for the half of the compounds with a filed dose
A number is an active result; 0 = inactive; ? = inconclusive; - = no result given; [ ] = dose if it differs, or a comment. Unless noted, calls come from the whole dose curve; as a rule, active = well fitted curve in the direction sought with a large enough effect; inconclusive = small, poorly fitted or top-dose-only effect, or another doubt; inactive = no such curve, though single readings can be large; an effect the other way counts as inactive or inconclusive.

SMILES	Pf growth 48h	HCV inh	Shiga toxin inh	Pf growth 96h	AMA1 RON2 block	Cycloheximide cs
Cc1ccccc1-c1nc2sc3c(c2c(=O)n1N)CCCC3	-	0	75	4.7µM	0	43
COC(=O)C1=C(C(=O)OC)C(C(=O)OC)C(C(=O)OC)C(C(=O)OC)(C(=O)OC)C(C(=O)OC)=C1C(=O)OC (centres undefined)	-	?	-	-	0	-
C[C@H](CO)N1C[C@H](C)[C@@H](CN(C)Cc2ccccc2)OCc2cnnn2CCCC1=O	-	-	-	-	0	-
Cn1c(=O)c(C(=O)c2ccc(S(C)(=O)=O)c(Cl)c2Cl)c(O)c2ccccc21	-	0	-	-	0	-
Cc1ccc(CN2CCN(CC(=O)N/N=C/c3c[nH]c4ccccc34)CC2)cc1	0	0	0	0	0[2.32 µM]	0
CC(C)CC1NC(=S)N(Cc2ccccc2)C1=O (centres undefined)	?	?	0	9.3µM	0	0
Cc1ccccc1NC(=O)c1nc(S(C)(=O)=O)ncc1Cl	0	?	48	13µM	0	42
O=C(N=C1SC2CS(=O)(=O)CC2N1CCc1ccc(F)cc1)C1CCCCC1 (centres undefined)	0	0	0	0	0	0
Cc1cccc(-n2c(C)c(C)c3c(N)ncnc32)c1	?	0	0	0	0	19
CC(=O)c1ccc(OCc2ncc(C(F)(F)F)cc2Cl)cc1	0	0	76	0	0	36
Cc1ccc(-n2cnc3cc(NCc4cccs4)ccc32)cc1	-	0	99.9	?	?	52.9
COc1ccc(-c2cc(=O)c3cc(OC)ccc3o2)cc1	0	0	66	0	0	0
COc1cccc(C(=O)O/N=C2\CCS(=O)(=O)c3sccc32)c1	0	0	0	0	0	0
COc1ccc(NC(=O)NCc2ccncc2)cc1	0	0	0	0	0	0
O=S(=O)(c1ccc(Oc2ccc(Br)cc2F)nc1)N1CCCCC1	0	25µM	0	?	0	0
O=C(CCCn1c(SCc2cc(=O)n3ccccc3n2)nc2ccccc2c1=O)NCC1CCCO1 (centres undefined)	0	0	0	?	0	0
Cc1cnn(C(=S)NCCc2ccccc2)c1	0	0	77	-	0	34
CCC(=O)Nc1nc(-c2ccccc2)ns1	0	0	61.3	0	0	31.7
Oc1ccc2ccccc2c1C=Nc1ccc(Cl)cn1	0	0	0	13µM	0	0
COc1cccc(Oc2cc(Cl)nc(N)n2)c1	0	0	21	0	0	16
COc1cccc(C(=O)Nc2sc3c(c2C(=O)O)CCCC3)c1	0	13µM	104	0	0	37
COCCNC(=O)C1(C)CCCN(C(=O)COc2ccccc2)C1 (centres undefined)	-	-	-	-	0	-
CCCOC(=O)C[N+](C)(C)CCOC1CC2CCC1(C)C2(C)C (centres undefined)	1.85µM	0	0	1.47µM	0	0
Cc1nnc(SCCC(=O)Nc2nc(-c3ccccc3)ns2)s1	0	?	0	?	0	0
CC1=Nc2ccccc2/C1=C/c1c(N)n2c(S(=O)(=O)CC(C)C)nsc2nc1=O	0	0	0	?	0	0
SMILES	Pf growth 48h	HCV inh	Shiga toxin inh	Pf growth 96h	AMA1 RON2 block	Cycloheximide cs
CC(C)CCn1cnc2c(cnn2-c2ccc(F)cc2)c1=O	0	10µM	60	-	0	36
O=C(O)c1ccccc1-c1ccccc1C(=O)Nc1ccc2c(c1)CCC2	0	0	-	?	0	0
C[C@H](CO)N1C[C@H](C)[C@@H](CN(C)Cc2ccccc2C(=O)O)OCc2cnnn2CCCC1=O	-	-	-	-	0	-
CCOP(=O)(OCC)C(NC(=O)Nc1ccc(Cl)c(Cl)c1)c1ccccc1 (centres undefined)	0	0	0	?	0[2.32 µM]	0
Cc1cc(C)cc(NC(=S)NCCc2ccc(S(N)(=O)=O)cc2)c1	0	0	0	1.7µM	0	0
O=C(CN(c1ccc(F)cc1)S(=O)(=O)c1ccccc1)NCCSC1CCCCC1	6.57µM	0	0	?	0	0
COCCN1C(=O)CCC1(C)C(=O)NC1CCCC1 (centres undefined)	-	-	-	-	0	-
COc1cc2c(c(OC)c1OC)-c1c(cc3c(c1OC)OCO3)CC(C)C(C)C2 (centres undefined)	-	-	0	-	-	0
CCCC(=O)Nc1ccc(C(=O)n2nnc3ccccc32)cc1	0	0	0	0	0	0
CCC(COC)NCc1cn(-c2ccc(OC)cc2)nc1-c1cccc(F)c1 (centres undefined)	12µM	0	0	?	0	0
Cc1cc2oc(C(=O)Nc3ccc(S(=O)(=O)N4CCCC(C)C4)cc3)cc(=O)c2cc1Cl (centres undefined)	13µM	0	0	?	0[11.6 µM]	0
COc1ccc(-c2sc(Nc3ccccc3)n[n+]2-c2ccc(F)cc2)cc1Br	?	0	0	7.38µM	0	0
COC(=O)c1ccc(N2CCCCC2)c(NC(=O)c2ccco2)c1	?	1.4µM	0	0	0	0
Cn1nc(-c2ccc(C(=O)Nc3ccc(F)cc3)cc2)c2ccccc2c1=O	?	?	0	0	0	0
COc1cccc(CN(C)C(=O)c2ccc(N3CCCC3)c([N+](=O)[O-])c2)c1	0	0	0	13.1µM	0	0
O=C(NCc1ccccn1)c1ccc(Cl)c(S(=O)(=O)Nc2ccccc2C(=O)NCc2ccccn2)c1	12µM	0	0	9.3µM	0	0
O=c1c2ccccc2nc(/C=C/c2ccc(O)cc2)n1CCc1ccccc1	?	13µM	0	?	0	0
C/C(=C\[C@@H](NP(=O)(c1ccccc1)c1ccccc1)c1ccccc1)CO[Si](c1ccccc1)(c1ccccc1)C(C)(C)C	-	0	-	-	0	-
Cc1ccc(C(C)C)c(OCC(=O)NNC(=O)Cn2[nH]c(=O)c3ccccc3c2=O)c1	?	0	-	?	0	-
C=C(C)COc1ccc(-c2[nH]ncc2-c2ccc(OC)cc2)c(O)c1	?	0	0	?	0	0
CCc1nc2ccccc2c(C(=O)OCC(=O)Nc2ccc(S(=O)(=O)N3CCOCC3)cc2)c1C	9.3µM	11µM	0	0	0	0
Cc1cccc(NC(=O)CSCC(=O)N2CCCc3ccccc32)c1	0	0	-	?	0	-
COc1ccc(C2/C(=C(/O)c3ccc4c(c3)CC(C)O4)C(=O)C(=O)N2CCCn2ccnc2)cc1OC (centres undefined)	-	0	-	-	0	-
COCC1CCCCC1OS(N)(=O)=O (centres undefined)	0	0	0	0	0	0
CC(C)[C@H](/C=C/C[Si](C)(C)C)[C@H](C)C(O)/C=C/CCCOC(=O)C(C)(C)C (some centres undefined)	-	-	0	-	-	0
COc1ccc(NC(=O)c2cc(C3CCCCN3C(=O)c3cc(OC)c(C)c(OC)c3)on2)c(C)c1 (centres undefined)	-	-	-	-	0	-
Cc1sc(NC(=O)/C=C/c2ccco2)c(C(=O)OC(C)C)c1C	0	?	0	0	0	0
CCN1CCN(c2ccc(NC(=O)C(C)C)cc2Cl)CC1	0	0	0	0	0	0
